# From ChEMBL document CHEMBL2218924, “A broad activity screen in support of a chemogenomic map for kinase signalling research and drug discovery” (Biochem J, 2013)
# Target: Serine/threonine-protein kinase PLK1 (Homo sapiens) (UniProt P53350)
# Conditions: at 10 µM
# Serine/threonine-protein kinase PLK1 (Homo sapiens), sequence (P53350 whole entry): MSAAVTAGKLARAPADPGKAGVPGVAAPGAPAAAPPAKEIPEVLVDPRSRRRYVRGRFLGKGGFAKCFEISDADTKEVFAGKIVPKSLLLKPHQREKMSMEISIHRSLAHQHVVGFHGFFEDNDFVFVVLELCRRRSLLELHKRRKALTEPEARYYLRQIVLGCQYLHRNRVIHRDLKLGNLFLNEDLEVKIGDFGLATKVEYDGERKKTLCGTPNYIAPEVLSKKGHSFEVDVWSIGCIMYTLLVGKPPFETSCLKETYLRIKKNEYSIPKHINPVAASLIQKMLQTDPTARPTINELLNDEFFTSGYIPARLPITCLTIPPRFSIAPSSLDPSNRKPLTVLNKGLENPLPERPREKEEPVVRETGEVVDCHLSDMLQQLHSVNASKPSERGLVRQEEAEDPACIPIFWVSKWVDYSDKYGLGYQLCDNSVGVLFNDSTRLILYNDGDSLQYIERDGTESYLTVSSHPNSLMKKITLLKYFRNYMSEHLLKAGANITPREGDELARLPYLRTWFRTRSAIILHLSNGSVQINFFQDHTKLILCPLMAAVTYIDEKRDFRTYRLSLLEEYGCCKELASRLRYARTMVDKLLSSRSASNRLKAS
row,Compound,residual activity
1,COc1ccc(C(=O)Nc2sc3c(c2C(N)=O)CCCC3)cc1OC,75%
2,COc1cc2ncnc(Nc3ccc(Oc4ccccc4)cc3)c2cc1OC,72%
3,Nc1cccc(-c2cc3c(Oc4cccc(O)c4)ncnc3[nH]2)c1,83%
4,O=Nc1c(-c2c(O)[nH]c3ccccc23)[nH]c2ccccc12,103%
5,Cc1nc(-c2ccccc2)c(-c2ccncc2)o1,93%
6,CNc1cc2c(Nc3cccc(Br)c3)ncnc2cn1,94%
7,O=C1Nc2cc(Br)ccc2/C1=C1/Nc2ccccc2/C1=N\O,81%
8,Cc1ccc(S(=O)(=O)/C=C/C#N)cc1,102%
9,CC(C)n1cnc2c(NCc3ccccc3)nc(NCCCO)nc21,52%
10,CCC(=O)Nc1ccc2ncnc(Nc3cccc(Br)c3)c2c1,71%
11,C[C@@H](N)[C@H]1CC[C@H](C(=O)Nc2ccncc2)CC1,105%
12,O=C1NC(=O)c2cc(Nc3ccc(F)cc3)c(Nc3ccc(F)cc3)cc21,69%
13,CO[C@H]1[C@@H](OC)C[C@H](C)[C@@H](OC)C2=CC(=O)C=C(NC(=O)/C(C)=C/C=C/[C@H](OC)[C@@H](OC(N)=O)/C(C)=C/[C@@H]1C)C2=O,70%
14,Oc1ccc(Nc2nc(-c3ccc(Cl)cc3)cs2)cc1,90%
15,O=c1cc(-c2cccc3c2Sc2ccccc2S3)oc(N2CCOCC2)c1,99%
16,O=C1NC(=O)/C(=C/c2ccc3c(c2)OC(F)(F)O3)S1,61%
17,Ic1cccc(CSc2nnc(-c3ccncc3)o2)c1,74%
18,Cn1nc2c3c(cccc31)C(=O)c1ccccc1-2,77%
19,CC(C)n1cnc2/c(=N/c3cccc(Cl)c3)nc(NCCO)[nH]c21,6%
